Bioassay records: PubChem, The Scripps Research Institute Molecular Screening Center
This is one part of a sample in which hits are shown more often than they occur.
TTR transcr act: TTR transcription activators in neuroblastoma reporter cells, primary screen, cell-based, luminescence, SH-SY5Y, TTR promoter Gaussia luciferase. activation, % at 16.7 µM. 92,000 compounds, 1.3% hits. 100% = recombinant luciferase protein wells. AID 1117267, 2014;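 active means activation above the mean of all tested compounds plus 3 SD, cut at about 9.5% in these data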;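 further: cells exposed to compounds for one day before reading; 0% = median of all test compound wells on the plate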
HuH7 TTR inh: TTR promoter reporter inhibitors in hepatoma cells, counter-screen for TTR transcription activator project, cell-based, luminescence, HuH7 hepatoma. 1,100 compounds, 4% hits. shares compounds with TTR transcr act. inhibition, % at 16.7 µM. HuH7 TTR promoter-Gaussia luciferase reporter;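 active means average inhibition above the solvent-only control wells' mean plus 3 SD, cut at about 15% in these data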;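 further: 0% = cells with DMSO only and 100% = cells with inhibitor control FD; inhibitors lower well luminescence so higher value means more inhibition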
TTR up confirm: TTR transcription activators, retest, confirmation, cell-based, luminescence, SH-SY5Y, triplicate; shares compounds with TTR transcr act; SHSY5Y TTR promoter Gaussia luciferase; 100% = purified Lucia enzyme wells, no cells; activation, % at 16.7 µM; 1,100 tested, under 10 active; AID 1117280, 2014;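 active means mean activation above a set limit taken from the earlier primary screen, cut at about 11% in these data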;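 further: 0% = DMSO-treated cells and 100% = recombinant Lucia luciferase without cells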
* hit, by the source's call; ! = not active in a repeat.

How did C/C(=N\NC(=O)Cc1cccn1C)c1ccco1 do in these assays?
TTR transcr act: 0.0

How did CSCC[C@H](NC(=O)[C@H]1CC[C@H](CNC(=O)[C@@H]2CCCN2)CC1)C(=O)O do in these assays?
TTR transcr act: 0.5

Results for O=C(CCC(=O)N/N=C/c1ccco1)N/N=C/c1ccco1 ?
TTR transcr act: -1.1

How did CC(=O)Nc1ccc(/C=C/COC(C)=O)cc1C do in these assays?
TTR transcr act: 0.2

What do the screens show for `FC(F)(F)c1ccc2nc(CNc3nc(N4CCOCC4)nc4c3ncn4-c3ccsc3)[nH]c2c1`?
TTR transcr act: 1.7

What do the screens show for `CC(C)(C)S(=O)N1Cc2cc(=O)n(Cc3ccccc3)cc2[C@H]1CCO` (some centres undefined)?
TTR transcr act: 11.0*; HuH7 TTR inh: -9.4; TTR up confirm: 1.0

How did Cc1cc2ccc3ccccc3c2cc1CN(C)C do in these assays?
TTR transcr act: 5.7

Results for Clc1ccccc1OCc1nc(-c2ccncc2)no1 ?
TTR transcr act: -0.7

What do the screens show for `CC(=O)NC1CCCCN(C(C)C)C1=O` (centres undefined)?
TTR transcr act: -0.8

How did O=C(CCN1C(=O)C2CC=CCC2C1=O)N1CCN(c2ccccn2)CC1 (centres undefined) do in these assays?
TTR transcr act: 9.7*; HuH7 TTR inh: -9.9; TTR up confirm: 0.2

How did C#CCOCCOCCOCCNc1nc(N2CCOCC2)nc(N2CCN(C(=O)[C@H](CCC(=O)O)n3cc(C(N)CO)nn3)CC2)n1 (some centres undefined) do in these assays?
TTR transcr act: 2.0

Results for COc1ccc(Cn2cc(COC(=O)N3CCOCC3)nn2)cc1 ?
TTR transcr act: 5.4

What do the screens show for `COc1cc(C(=O)NCCC(=O)NCCc2ccc(Cl)cc2)cc(OC)c1OC`?
TTR transcr act: -0.3

Results for O=C(O)CSCC(=O)NCc1ccc(Cl)cc1 ?
TTR transcr act: 0.0

What do the screens show for `COc1cccc(C(=O)NOCc2ccccc2)c1OC`?
TTR transcr act: 1.2

How did CCOCCCNC(=O)C(NC(=O)c1ccc(NC(C)=O)cc1)c1ccc(OC)cc1 (centres undefined) do in these assays?
TTR transcr act: 4.1

What do the screens show for `Cc1ccc(S(=O)(=O)NC[C@H]2CN(S(=O)(=O)c3ccc(C)cc3)[C@@H](Cc3ccccc3)CO2)cc1`?
TTR transcr act: -2.0

What do the screens show for `Cc1cc(NC(=O)CCC(=O)N(Cc2ccco2)C2(C(=O)NC3CCCC3)CCCCC2C)no1` (centres undefined)?
TTR transcr act: 0.2

Results for Fc1ccc(Cn2cc(C(=S)N3CCOCC3)c3ccccc32)cc1 ?
TTR transcr act: -1.6

How did CCOC(=O)c1c(C=O)c(C)n(Cc2ccc(Cl)cc2)c1C do in these assays?
TTR transcr act: -3.2

Results for Cc1ccc(/C(N)=N/OC(=O)c2ccc(Cl)cc2Cl)cc1 ?
TTR transcr act: 19.8*; HuH7 TTR inh: 6.4; TTR up confirm: -0.5

Results for COc1ccc(CC(=O)N2CCN(c3ccc(F)cc3)CC2)cc1 ?
TTR transcr act: 3.5

How did COc1ccc(S[C@]2(C(=O)N3CCOCC3)CC(=O)N(c3ccsc3)[C@@H]2c2ccc(OC)cc2)cc1 do in these assays?
TTR transcr act: -1.0

Results for C=CCN1C(=O)[C@H](CC(=O)NCC2CCCCC2)[C@@]2(C(=O)OCC)CCCC=C12 ?
TTR transcr act: -0.5

Results for O=C(CN1CCc2ccccc2C1)Nc1ccc(F)cc1 ?
TTR transcr act: 1.6

How did CC(C)(C)NC(=O)C(c1cccnc1)N(C(=O)c1cccs1)c1ccc(C(C)(C)C)cc1 (centres undefined) do in these assays?
TTR transcr act: 1.6

What do the screens show for `O=C(/C=C\c1ccco1)NC(=S)Nc1ccccc1O`?
TTR transcr act: -0.2

Results for N#CC1CCN(c2ncccc2[N+](=O)[O-])CC1 ?
TTR transcr act: 0.7

What do the screens show for `COc1ccc(S(=O)(=O)CCC(=O)N2CCN(c3ccc(F)cc3)CC2)cc1`?
TTR transcr act: 10.2*; HuH7 TTR inh: -12.4; TTR up confirm: 3.2

How did Cc1ccc(Cl)c(NC(=O)CSc2cccc[n+]2[O-])c1Cl do in these assays?
TTR transcr act: 14.3*; HuH7 TTR inh: -9.4; TTR up confirm: -0.1

How did Cc1cc2nc(-c3cccc(Cl)c3)c(CC3CCCCC3)n2c(C)c1Br do in these assays?
TTR transcr act: 2.1

What do the screens show for `O=C1CCC[C@H]2C[C@H](NCc3ccccc3F)CC[C@]23CCCN13`?
TTR transcr act: -0.2

What do the screens show for `O=C(CN1C(=O)C(=O)N(Cc2ccco2)C1=O)c1c[nH]c2ccccc12`?
TTR transcr act: 10.9*; HuH7 TTR inh: -14.4; TTR up confirm: 5.6

Results for CC1CN(CC(=O)c2c(N)n(Cc3ccccc3)c(=O)n(C)c2=O)CC(C)O1 (centres undefined) ?
TTR transcr act: -1.6

What do the screens show for `Cc1ccccc1CN1CCCCC(NC(=O)c2cccc([N+](=O)[O-])c2)C1=O` (centres undefined)?
TTR transcr act: -1.9

Results for CN(Cc1ccco1)c1ncnc2ccc(-c3ccc4c(c3)OCO4)cc12 ?
TTR transcr act: 27.0*!; HuH7 TTR inh: -6.5; TTR up confirm: 0.4

What do the screens show for `C[C@H](NS(=O)(=O)c1ccc([N+](=O)[O-])cc1)C(=O)NCCNC(=O)[C@@H](C)NS(=O)(=O)c1ccc([N+](=O)[O-])cc1`?
TTR transcr act: 1.0

What do the screens show for `CCCOc1ccc(C(=O)OCC(=O)c2c(N)n(C)c(=O)n(C)c2=O)cc1OC`?
TTR transcr act: -0.3

What do the screens show for `COc1ccc(C(=O)C2CCCN(C(=O)c3ccccc3C(C)=O)C2)cc1F` (centres undefined)?
TTR transcr act: -0.8

What do the screens show for `CCN(c1ccccc1)S(=O)(=O)c1ccc(C(=O)NCCc2ccc(S(N)(=O)=O)cc2)cc1`?
TTR transcr act: -0.7

How did O=Nc1ccccn1 do in these assays?
TTR transcr act: 1.2

What do the screens show for `O=C(NCCCn1ccnc1)c1cc(C2CC2)on1`?
TTR transcr act: 10.3*; HuH7 TTR inh: -2.1; TTR up confirm: 0.6

How did CCn1c(SCC(=O)Nc2ccc(OC)cc2)nc2nc3c(cc2c1=O)CCCC3 do in these assays?
TTR transcr act: -1.3

What do the screens show for `O=C(CNC(=O)c1ccco1)OCc1ccccc1Cl`?
TTR transcr act: 10.7*; HuH7 TTR inh: -9.9; TTR up confirm: 0.5

How did CCOC(=O)C1CCN(C(=O)/C=C/c2ccc(OC)cc2)CC1 do in these assays?
TTR transcr act: 1.3

Results for O=C(CSc1nc2ncc(Cl)cc2[nH]1)NCC(=O)Nc1ccc(F)c(F)c1F ?
TTR transcr act: 10.6*; HuH7 TTR inh: -11.1; TTR up confirm: 0.1

What do the screens show for `O=C(Cc1ccc(NC(=O)C2CCN(C(=O)C3CCCCC3)CC2)cc1)Nc1ccc(C(=O)N2CCOCC2)cc1`?
TTR transcr act: -1.1

Results for C#CCNC(=O)C[C@H]1C[C@@]2(C(=O)OC)C(=C[C@H](COCc3ccccc3)O[C@@H]2C)N(Cc2ccccc2)C1=O ?
TTR transcr act: 0.5

What do the screens show for `CCCC1CCC2(CC1)CCC2OC(=S)Nc1ccccc1OC` (centres undefined)?
TTR transcr act: -0.2
